The record followed here is article PMC5540273 (PLoS ONE, 2017).
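Also: KINOMEscan kinase panel screen.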

The assay concerns p38-delta. To be noted: concentration: 1 μM, replicates: in singlicate; n = 1.
As to `CCC(=O)c1c(-c2ccccc2)c2cc(Cl)ccc2c(=O)n1Cc1cc(S(C)(=O)=O)n(CCC(C)(C)O)n1`, the “%Inh” value came out at 32%.

Regarding `COc1cc2ncn(-c3cc(OCc4ccc(S(C)(=O)=O)cc4)c(C(N)=O)s3)c2cc1OC` [GW869979], the “%Inh” value is recorded as 0%.

On to `Fc1cccc(CSc2nnc(-c3ccc4c(c3)CCO4)o2)c1`, for which the “%Inh” value was found to be 28%.

Turning to `Cc1nc(N(C)[C@H]2CN(C(=O)CC#N)CC[C@H]2C)c2cc[nH]c2n1`, the “%Inh” value stood at 0%.

Consider `Nc1nc(N)c2nc(-c3ccccc3)[nH]c2n1` [SKF-12778], for which the “%Inh” value is on record as 19%.

Regarding `COc1cc2ncn(-c3cc(OCc4ccncc4)c(C(N)=O)s3)c2cc1OC` [GSK336313], the “%Inh” value amounted to 42%.

For `CCC(=O)c1c(-c2ccccc2)c2cc(Cl)ccc2c(=O)n1Cc1cc(S(C)(=O)=O)n(CC(F)F)n1`, the “%Inh” value is given as 19%.

As for `O=C(Nc1n[nH]c2cc(-c3ccccc3F)ccc12)C1CC1` [SB-733371], the “%Inh” value is reported as 0%.

As to `Cc1nnc(-c2ccc3ncn(-c4ccc(S(C)=O)cc4)c3c2)o1` (stereo not drawn), the “%Inh” value was found to be 1%.

Regarding `Nc1n[nH]c2ncc(-c3ccccc3)cc12` [SB-517081], the “%Inh” value turned out to be 24%.

Take `Cc1ccc(Oc2ccc(Nc3ncnc4cc[nH]c34)cc2C)cn1`: the “%Inh” value is on record as 30%.

With `FC(F)(F)c1ccc(-c2ncn(CCCN3CCOCC3)c2-c2ccncc2)cc1` [SB-217780], the “%Inh” value is 42%.

With `COC(=O)c1c(-c2ccccc2)c2cc(Br)ccc2c(=O)n1Cc1ccc(S(C)(=O)=O)cc1`, the “%Inh” value was determined as 38%.

Regarding `Cl.NS(=O)(=O)c1cccc(Nc2cc(-c3ccc(F)cc3)n[nH]2)c1` [GW824645], the “%Inh” value worked out at 0%.

With `Cc1nn2c(=O)cc(N3CCOCC3)nc2n1Cc1cccc(Cl)c1Cl` [GSK2342769], the “%Inh” value amounted to 17%.

For the compound `COc1cc(Nc2nccc(N3CCC(NC(=O)C4COc5ccccc5O4)C3)n2)cc(OC)c1OC` (stereo not drawn) [GSK1379761], the “%Inh” value is recorded as 34%.

As to `COc1ccc(-c2cc3c(C)nc(N)nc3n([C@H]3CC[C@H](OCCO)CC3)c2=O)cn1`, the “%Inh” value stood at 13%.

As to `O=c1cc(N2CCOCC2)nc2n(Cc3ccc(F)c(Cl)c3)ccn12` [GSK2297099], the “%Inh” value is given as 36%.

With `COC(=O)c1c(-c2ccccc2)c2cc(C)ccc2c(=O)n1Cc1ccccc1`, the “%Inh” value is 21%.

For `Nc1ncnc2c1ncn2-c1cccc2ccccc12` [SKF-97184], the “%Inh” value was 0%.

Consider `CC(C)(C)c1ccc(C(=O)Nc2cn3cc(-c4ccccc4)ccc3n2)cc1`, for which the “%Inh” value worked out at 34%.

As to `CN1C(=O)C(Nc2cc(Cl)c(O)c(Cl)c2)=C(c2ccc(Cl)cc2)C1=O` [SB-404321], the “%Inh” value came to 21%.

Consider `COc1ccc(-n2cnc3c(N)ncnc32)cc1` [SKF-97236], for which the “%Inh” value came to 0%.

Consider `COC(=O)c1c(-c2ccccc2)c2cc(Br)ccc2c(=O)n1Cc1ccc(NC(=O)CCC(=O)O)cc1`, for which the “%Inh” value is on record as 28%.

For the compound `COc1cccc(-n2cnc3c(N)ncnc32)c1` [SKF-97416], the “%Inh” value is listed as 0%.

As for `Cl.c1ccc(Cn2cnc3cc(Nc4ncnc5ccccc45)ccc32)cc1` [GW272142], the “%Inh” value worked out at 39%.

Take `Nc1nccc2scc(-c3ccc4c(c3)CCN4C(=O)Cc3ccccc3)c12` [GSK2576924]: the “%Inh” value is recorded as 19%.

Regarding `COc1cc2ncn(-c3cc(OCCCc4ccccc4)c(C(N)=O)s3)c2cc1OC` [GSK205189], the “%Inh” value worked out at 6%.

For the compound `CCC(=O)c1c(-c2ccccc2)c2cc(Cl)ccc2c(=O)n1Cc1ccc(C(=O)O)cc1`, the “%Inh” value is 4%.

As for `O=C(Nc1n[nH]c2nc(-c3ccccc3)c(Br)cc12)C1CC1` [SB-708998], the “%Inh” value worked out at 0%.

Turning to `CN(C)c1cc(-c2ccc3c(N)n[nH]c3c2)nc(N)n1` [GSK2219329], the “%Inh” value is reported as 37%.

For the compound `CCS(=O)c1ccc(-c2coc3ccc(-c4nnc(C)o4)cc23)cc1` (stereo not drawn), the “%Inh” value came out at 11%.

As to `O=C(Nc1ccc2c(c1)OCO2)NC1CCN(c2ccnc(NCc3ccc(F)cc3)n2)CC1` [GSK1379859], the “%Inh” value is 28%.

For `Nc1ncnc2c1ncn2-c1ccc(Cl)cc1` [AH2635], the “%Inh” value is given as 32%.

As to `Cc1cccc(-c2cc(-c3c[nH]nc3-c3ccccn3)ccn2)c1` [GW679395], the “%Inh” value is 44%.

For the compound `O=C(Nc1n[nH]c2nc(-c3ccccc3)c(Cl)cc12)C1CC1` [SB-734909], the “%Inh” value was determined as 10%.
